Among all 30,000 compounds or so, about 110 (0.37%) were called active. This excerpt belongs to a sample that is enriched for actives. Values without a mark were called inactive.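 Rule for the calls: active = delta delta Cp rounded down to an integer at or above 3, about 3 SD of DMSO wells; inactive = the rest.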

The assay can be described thus: YB-1 transcript reduction by qRT-PCR – cell-based, fluorescence, primary screen (AID 434959).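 Note: higher means less YB-1 transcript or more CDIP transcript relative to DMSO.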 To be noted: U2OS, qRT-PCR YB-1 vs CDIP delta delta Cp, 16 h; active compounds read high; zero = DMSO, each unit about twofold. On the technique in general: In qPCR the cycle at which signal appears reflects the starting amount.
Consider `C[C@H](CO)N1C[C@H](C)[C@H](CN(C)C(=O)NC2CCCCC2)Oc2c(NC(=O)c3nc4ccccc4s3)cccc2C1=O`, for which the delta Cp (YB-1 minus CDIP) was 0.116. Then `C[C@@H]1CN([C@@H](C)CO)C(=O)CCCn2cc(nn2)CO[C@H]1CN(C)Cc1ccc(C(=O)O)cc1`, with 0.212; and `C[C@H]1CN([C@@H](C)CO)C(=O)c2cccc(NC(=O)NC3CCCCC3)c2O[C@H]1CN(C)CC1CCCCC1`, with -0.236. With `COc1cc(OC)c(/C=N/NC(=O)CCCCCCC(=O)Nc2ccccc2O)c(OC)c1`, the delta Cp (YB-1 minus CDIP) was -0.14.

As to `C=C1C2=CC(=O)O[C@@H](c3ccoc3)[C@]2(C)CCC1[C@@]1(C)C=CC(=O)C(C)(C)[C@@H]1CC(=O)OC` (stereo partly specified), the delta Cp (YB-1 minus CDIP) was 0.366. Turning to `C[C@H]1CN([C@@H](C)CO)C(=O)c2cccc(NS(=O)(=O)c3ccc(Cl)cc3)c2O[C@H]1CN(C)Cc1ccc2c(c1)OCO2`, the delta Cp (YB-1 minus CDIP) was 0.321. With `C[C@H]1CN([C@@H](C)CO)C(=O)CCCn2cc(nn2)CO[C@@H]1CN(C)S(=O)(=O)c1ccc(-n2cccn2)cc1`, the delta Cp (YB-1 minus CDIP) is -0.848.

As for `COc1ccc(NC(=O)O[C@H](c2ccc(OCCO)cc2)[C@@H](CCO)OC)cc1`, the delta Cp (YB-1 minus CDIP) was -1.3.

As for `COc1ccc(CN(C)C[C@H]2Oc3c(NC(=O)C4CC4)cccc3C(=O)N([C@@H](C)CO)C[C@H]2C)cc1`, the delta Cp (YB-1 minus CDIP) is -0.0719. Take `Cc1noc(C)c1NC(=O)N(C)C[C@@H]1Oc2ccc(NC(=O)Nc3ccc4c(c3)OCO4)cc2C(=O)N([C@H](C)CO)C[C@H]1C`: the delta Cp (YB-1 minus CDIP) was -0.0859.

For `COc1ccc(S(=O)(=O)N(C)C[C@H]2Oc3ccc(NC(=O)Nc4c(C)noc4C)cc3CC(=O)N([C@@H](C)CO)C[C@H]2C)cc1`, the delta Cp (YB-1 minus CDIP) was -0.281. For the compound `C[C@@H]1CN([C@@H](C)CO)C(=O)Cc2cc(NC(=O)C3CCCCC3)ccc2O[C@@H]1CN(C)Cc1ccc(-c2ccccc2)cc1`, the delta Cp (YB-1 minus CDIP) was -0.443. Turning to `C[C@@H]1CN([C@@H](C)CO)C(=O)c2cc(N(C)C)ccc2O[C@H]1CN(C)Cc1ccc(C(F)(F)F)cc1`, the delta Cp (YB-1 minus CDIP) was -0.101. With `Cc1noc(C)c1NC(=O)Nc1ccc2c(c1)CC(=O)N([C@@H](C)CO)C[C@@H](C)[C@@H](CN(C)C(=O)NC(C)C)O2`, the delta Cp (YB-1 minus CDIP) was 0.0713.

On to `C[C@@H]1CN([C@H](C)CO)C(=O)Cc2cc(NS(=O)(=O)c3cccs3)ccc2O[C@H]1CN(C)C(=O)Nc1ccc2c(c1)OCO2`, for which the delta Cp (YB-1 minus CDIP) is 0.417. Then `C[C@@H]1CN([C@@H](C)CO)C(=O)c2cc(NC(=O)c3ccncc3)ccc2O[C@H]1CN(C)S(=O)(=O)c1ccc(Cl)cc1`, with -0.0147. For `C[C@H](CO)N1C[C@H](C)[C@H](CN(C)S(=O)(=O)c2cccc(F)c2)OCc2cnnn2CCCC1=O` the value was 0.303.

`O=C(N/N=C/c1ccc(Oc2ccccc2)cc1)c1ccccn1`: the delta Cp (YB-1 minus CDIP) is -0.417.

In the case of `O=C(O)CCCCCC(=O)N/N=C/c1ccco1`, the delta Cp (YB-1 minus CDIP) is 0.15. For `COc1ccc(C#Cc2ccc3c(c2)[C@]2(C(=O)N3)[C@H](c3ccccc3OCCO)N3[C@H](c4ccccc4)[C@H](c4ccccc4)OC(=O)[C@H]3[C@@H]2C(=O)N2CCCCCCC2)cc1` the value was 0.00142. For `C[C@H](CO)N1C[C@H](C)[C@H](CN(C)S(=O)(=O)c2ccc(C#N)cc2)Oc2ncc(-c3cccc(F)c3)cc2C1=O` the value was 0.397; for `C[C@H]1CN([C@@H](C)CO)C(=O)Cc2cc(NC(=O)C3CC3)ccc2O[C@H]1CN(C)S(=O)(=O)c1ccc(Cl)cc1`, 0.415; for `COc1cccc(-c2cnc3c(c2)C(=O)N([C@H](C)CO)C[C@H](C)[C@H](CN(C)S(=O)(=O)c2cccc(F)c2)O3)c1`, -0.156.

Turning to `COc1ccc(CN(C)C[C@@H]2Oc3ccc(NS(=O)(=O)c4cn(C)cn4)cc3C(=O)N([C@@H](C)CO)C[C@@H]2C)cc1`, the delta Cp (YB-1 minus CDIP) was -0.246. Then `COC(=O)[C@@]1(CCS(=O)(=O)c2ccccc2)N=C(c2ccc(OCCCO)cc2)O[C@H]1c1ccccc1N=[N+]=[N-]`, with -0.253; and `NC(=S)c1cnn2c(C(F)(F)F)cc(C(F)(F)F)nc12`, with 9.53 (active); and `C[C@@H]1CCCCO[C@@H](CN(C)S(=O)(=O)c2cccs2)[C@@H](C)CN([C@H](C)CO)C(=O)c2cc(NC(=O)Nc3ccc(F)cc3)ccc2O1`, with -0.356. Then `N#C/C(=C\c1ccc(O)c(O)c1)C(N)=O`, with -0.313. As for `O=C(NO)c1ccc(C(=O)N/N=C/c2ccc(Br)cc2)cc1`, the delta Cp (YB-1 minus CDIP) is -0.432. In the case of `O=C1O[C@@H](c2ccccc2)[C@@H](c2ccccc2)N2[C@@H](c3ccccc3OCCO)[C@]3(C(=O)Nc4ccc(C#CC5(O)CCCCCC5)cc43)[C@@H](C(=O)N3CCN(c4ncccn4)CC3)[C@H]12`, the delta Cp (YB-1 minus CDIP) was -0.244. Then `CC1(C)C2CC[C@]3(C)C(C(=O)C=C4[C@@H]5C[C@@](C)(C(=O)O)CC[C@]5(C)CC[C@]43C)[C@@]2(C)CC[C@@H]1O` (stereo partly specified), with 0.127. Take `C[C@@H]1CN([C@@H](C)CO)C(=O)Cc2cc(NC(=O)Cc3ccccc3)ccc2O[C@@H]1CN(C)Cc1ccc(Oc2ccccc2)cc1`: the delta Cp (YB-1 minus CDIP) is -0.162. For `Nn1c(C(=O)N2CCCC2)nc2ccccc2c1=O` the value was 0.192. Regarding `Cc1ccc(-c2c[n+](=O)c3c(n2[O-])CCC3)cc1`, the delta Cp (YB-1 minus CDIP) was -0.134. In the case of `C[C@@H]1CN([C@H](C)CO)C(=O)c2cccc(NC(=O)CCCCCC(=O)Nc3ccccc3N)c2O[C@@H]1CN(C)C(=O)Nc1ccccc1`, the delta Cp (YB-1 minus CDIP) was 0.438.

Consider `C[C@@H]1CN([C@@H](C)CO)C(=O)c2cccc(NC(=O)CCCCCC(=O)Nc3ccccc3N)c2O[C@@H]1CN(C)CC1CCCCC1`, for which the delta Cp (YB-1 minus CDIP) is -0.278. With `C[C@H]1CN([C@@H](C)CO)C(=O)CCCn2cc(nn2)CO[C@H]1CN(C)S(=O)(=O)c1ccc2ccccc2c1`, the delta Cp (YB-1 minus CDIP) was 0.00166. With `Cc1noc(C)c1S(=O)(=O)Nc1ccc2c(c1)C(=O)N([C@@H](C)CO)C[C@@H](C)[C@H](CN(C)C(=O)Nc1cccc3ccccc13)O2`, the delta Cp (YB-1 minus CDIP) is 0.0124. For `C/C=C(/C)C(=O)O[C@H]1CC(C)(C)C[C@H]2C3=CCC4[C@@]5(C)CC[C@H](O[C@@H]6O[C@H](C(=O)O)[C@@H](O[C@@H]7O[C@H](CO)[C@H](O)[C@H](O)[C@H]7O[C@@H]7O[C@H](CO)[C@@H](O)[C@H](O)[C@H]7O)[C@H](O)[C@H]6O[C@@H]6O[C@@H](C)[C@H](O)[C@@H](O)[C@H]6O)C(C)(C)C5CC[C@@]4(C)[C@]3(C)[C@@H](OC(C)=O)[C@@H](O)[C@@]12COC(C)=O` (stereo partly specified) the value was -0.219; for `C[C@@H]1CN([C@H](C)CO)C(=O)Cc2cc(N(C)C)ccc2O[C@H]1CN(C)C(=O)NC1CCCCC1`, -0.109; for `CCOC(=O)c1cnn2c(C(F)(F)F)cc(C)nc12`, -0.121.

`C[C@@H]1CCCCO[C@H](CN(C)Cc2ccccc2)[C@@H](C)CN([C@H](C)CO)C(=O)c2cc(NS(C)(=O)=O)ccc2O1`: the delta Cp (YB-1 minus CDIP) was -0.038. Then `C[C@@H]1CN([C@@H](C)CO)C(=O)Cc2cc(NC(=O)Nc3ccccc3)ccc2O[C@@H]1CN(C)S(=O)(=O)c1ccc(F)cc1`, with -0.00869; and `COc1ccc(NC(=O)N(C)C[C@H]2Oc3ccc(NS(=O)(=O)c4ccc(F)cc4)cc3C(=O)N([C@@H](C)CO)C[C@@H]2C)cc1`, with 0.491. As to `COc1ccc(NC(=O)Nc2ccc3c(c2)CC(=O)N([C@@H](C)CO)C[C@@H](C)[C@@H](CN(C)Cc2ccc(Cl)c(Cl)c2)O3)cc1`, the delta Cp (YB-1 minus CDIP) was 0.191. Then `NCCCC[C@@H]1NC(=O)[C@@H]2C[C@H](C(=O)NCc3ccc(F)cc3)[C@H](c3ccc(O)cc3)N2C1=O`, with 0.142; and `C[C@@H]1CN([C@H](C)CO)C(=O)c2cc(NS(=O)(=O)c3ccccc3)ccc2O[C@H]1CN(C)S(=O)(=O)c1cccs1`, with 0.37; and `CC(C)CSc1nnc(CSCc2nc(-c3ccc(Cl)cc3)cs2)n1C`, with 0.176. For `Cc1noc(C)c1NC(=O)N(C)C[C@H]1Oc2c(NS(=O)(=O)c3cccs3)cccc2C(=O)N([C@@H](C)CO)C[C@@H]1C` the value was -0.0216; for `C[C@@H]1CCCCO[C@H](CN(C)C(=O)NC2CCCCC2)[C@@H](C)CN([C@H](C)CO)C(=O)c2cc(NS(C)(=O)=O)ccc2O1`, 0.322. For `CC(C)S(=O)(=O)NCC1CCN(Cc2cccc(OCCO)c2)CC1` the value was 0.112.

For the origin of these results see PubChem BioAssay AID434959 (Broad Institute, 2010).
